# About 4,000 (4.3%) of roughly 94,000 compounds were called active. Another 29% or so got no clear call; they are omitted. Calls follow the shape of the dose curve; as a rule, active = well fitted inhibition curve with a large enough effect; inconclusive = small, poorly fitted or top-dose-only effect; inactive = no such curve, though single readings can be large or run the other way. Shown is part of a subset that was picked to be rich in actives. Entries that show only a call come without a potency.
# Assay: Cytotoxic Profiling in NIH 3T3 Cell Line of Diverse Libraries Using Quantitative High-Throughput Screening; also: nearly all actives have a fitted effect of over 55% in size
# Details: NIH 3T3 viability, CellTiter-Glo ATP luminescence, 48-72 h; series mostly up to 96.7 µM
# Method in brief: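 NIH 3T3 cells at 400 cells/well received 23 nL of compound by pintool and were incubated 48 or 72 h at 37 °C. Viability was read as ATP-coupled CellTiter-Glo luminescence.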
# Potency is read from the fitted curve at half-maximal effect.
row,SMILES,Potency
1,O=C(C1CCCC1)N1CCCCC1c1nc(C2CC2)n[nH]1 (stereo not given),inactive
2,Cn1ncc2c(C(=O)NCc3ccc(F)cc3)cc(-c3cccc(C(F)(F)F)c3)nc21,inactive
3,CC(=O)N1CCN(C(=O)C[C@@H]2c3nc(NC(=O)c4cccs4)sc3C[C@@H]3[C@](C)(CO)[C@H](O)CC[C@]32C)CC1,inactive
4,COCCNC(=O)[C@@H]1C[C@H](Oc2cccnc2)CN1C(=O)c1nccn1C,inactive
5,CCOC(=O)C1=CN(CC(=O)NCCc2ccc(Cl)cc2)S(=O)(=O)N=C1C,inactive
6,CC(C)NC(=O)NC1CCCN(c2ccc3nnc(C4CC4)n3n2)C1 (stereo not given),inactive
7,CC(C)CN1C(=O)c2cccn2CC1C(=O)NCC1CCN(Cc2cccc(F)c2)CC1 (stereo not given),inactive
8,Cc1cccc(C)c1NC(=O)CN1C(=O)NC(c2ccc(Cl)cc2)C2=C1COC2=O (stereo not given),inactive
9,Cc1ccc(-c2nnc3ccc(-c4ccoc4)nn23)nc1,100 µM (active)
10,Cc1noc(C)c1S(=O)(=O)NCC1Cn2cccc2C(=O)N1C (stereo not given),inactive
11,CN1C(=O)CC[C@]2(C(=O)NCC3CCCCC3)CCCC[C@@H]12,inactive
12,CC(C)(CC(=O)O)CC(=O)N[C@H]1CO[C@H]2[C@@H]1OC[C@@H]2n1nnnc1-c1ccccc1,inactive
13,CC(=O)Nc1ccc(C2(C(=O)NCCCN3CCOCC3)CCCCC2)cc1,inactive
14,COc1ccc(C(=O)NCc2nnc3cc(-c4nc(C)no4)ccn23)cc1,inactive
15,CC(=O)N1CC2(CCN(Cc3ncc[nH]3)CC2)CC1C(=O)O (stereo not given),inactive
16,O=C(NCC1CCOCC1)c1ccc2[nH]ccc2c1,inactive
17,CC1=C[C@@H](CNC2CCN(C)CC2)[C@H](C(C)C)C[C@H]1Cc1nc2ccccc2[nH]1,35.5 µM (active)
18,CN(C)CCNC(=O)C[C@@H]1c2nc(NC(=O)c3ccc(C(C)(C)C)cc3)sc2C[C@@H]2[C@](C)(CO)[C@H](O)CC[C@]21C,25.1 µM (active)
19,CNC(=O)[C@@H]1[C@H]2CN(C3CCCCCC3)CCN2C[C@H]1c1ccccc1,inactive
20,CCOc1ccc(NC(=O)C2(Cc3cccnc3)CCCCC(=O)N2)cc1 (stereo not given),inactive

row,SMILES,Potency
1,O=C(Cc1ccc(F)cc1)N1CCOCC2(CN(Cc3ccccc3)C2)C1,35.5 µM (active)
2,CSc1ccc(-c2cccc(CN3CCC(N[S+](=O)([O-])c4cccs4)CC3)c2)cc1,12.6 µM (active)
3,Cc1cccc(Nc2nc(N)nc(CN3CCC4(CC3)OCCCC4O)n2)c1 (stereo not given),inactive
4,O=C(c1ccc(Cl)cc1)N1CCCN(CCn2nc3n(c2=O)CCCC3)CC1,inactive
5,COc1cncc(-c2cccc(COc3ccc4c(cnn4CC[S+](C)(=O)[O-])c3)c2)c1,56.2 µM (active)
6,O=C1CCN([C@@H]2CCC[C@H]2O)c2cc3c(cc2CN1Cc1ccccc1)OCO3,inactive
7,COc1cccc(F)c1C(=O)N1C[C@H](N)C[C@H]1C(=O)NC(C)C,inactive
8,O=C(Cc1ccsc1)NCC1CCCCC(=O)N1 (stereo not given),inactive
9,COc1ccccc1Nc1ccnc(N2CCC(N[S+](=O)([O-])c3cccs3)CC2)n1,31.6 µM (active)
10,CC1=C[C@@H](CNC2CC2)[C@H](C(C)C)C[C@H]1Cc1nnc(-c2ccc(C)cc2)o1,39.8 µM (active)
11,COc1ccc(-c2[nH]nc3ncc(-c4cn[nH]c4)nc23)cc1F,inactive
12,CC(=O)N1CCC(NC[C@H]2O[C@H](Cc3cc(-c4cccc(O)c4)on3)CC[C@@H]2O)CC1,inactive
13,O=C(O)[C@]12CCCN(Cc3ncc[nH]3)[C@@H]1CCN(Cc1ccncc1)C2,inactive
14,OC[C@@H]1O[C@H](CNC2CCOCC2)[C@H](N2CCc3ccccc3C2)[C@@H]1O,inactive
15,O=C(NCc1ccncc1)C1CC(=O)N(c2n[nH]c3ccccc23)C1 (stereo not given),inactive
16,Cc1cc(=O)n(CC(=O)N2C[C@H](CO)C[C@H](CN(C)C)C2)nc1C,inactive
17,CCn1cc(C(=O)N2CC(COC)C3(CCNCC3)C2)cn1 (stereo not given),inactive
18,CC1(CCCCc2ccccc2)COc2ccc(C(=O)N3CC[S+](=O)([O-])CC3)cc2N1 (stereo not given),inactive
19,Cn1c(=O)n(C)c2cc(S(=O)(=O)N[C@@H]3CCOC[C@H]3O)ccc21,inactive
20,COc1cc(CCC(=O)N2C[C@@H](C(N)=O)[C@H](c3n[nH]c(C)n3)C2)on1,inactive

row,SMILES,Potency
1,O=C(c1ccc(F)c(F)c1)N1CCC([C@@H]2CNC[C@H]2CO)CC1,inactive
2,Cn1cc(CN2CCOC[C@H]2c2ncc(-c3cccc(F)c3)[nH]2)c2ccccc21,39.8 µM (active)
3,O=C(NCc1ccccn1)c1ccc2oc(-c3cccnc3)nc2c1,inactive
4,Cc1ccc(S(=O)(=O)Nc2ccc(C)n(CC(=O)NCc3cccc(F)c3)c2=O)cc1,inactive
5,COc1ccc(CC(=O)N2CCC[C@H]2c2nc(-c3ccccc3)no2)cc1,inactive
6,CNC(=O)CCN(C)c1nccc(-c2ccc(C)nc2C)n1,inactive
7,COC(=O)[C@@H]1C[C@H](NC(=O)c2c(Cl)cccc2Cl)CN1C,inactive
8,Cc1cc2nc3n(c(=O)c2n1CC(=O)Nc1cccc(C(F)(F)F)c1)CCCC3,inactive
9,COc1cccc(NC(=O)Cn2c(-c3ccccc3)nc(C)cc2=O)c1,inactive
10,O=C1NCc2ccccc2CC12CCN(Cc1ccc(CO)o1)C2 (stereo not given),inactive
11,O=C(c1ccccc1F)N1CCCC2(C1)C(=NC1CCCCC1)NC(=O)N2c1cc(F)cc(F)c1 (stereo not given),inactive
12,Cc1noc(C)c1-c1cc2cc(CNC3CCOCC3)oc2c(NC2CCN(C)CC2)n1,39.8 µM (active)
13,COCC(=O)NCCC1CCN(C(=O)Nc2cc(F)cc(F)c2)CC1,inactive
14,CC(C)CCN1CCC2(C1)C(=NC1CCCCC1)NC(=O)N2c1cc(F)cc(F)c1 (stereo not given),35.5 µM (active)
15,CCn1c(C2CCCN(C(=O)c3ccc(C(C)(C)C)cc3)C2)nn(C)c1=O (stereo not given),inactive
16,CN1C[C@@H](NC(=O)COc2ccccc2)C[C@H]1c1nc(-c2ccc3c(c2)OCO3)no1,inactive
17,O=C1CCN(C2CCCC2)CCOCCN1,inactive
18,O=C1CCCCC(CNC(=O)c2cc(F)ccc2F)N1 (stereo not given),inactive
19,CN(Cc1ccccc1)Cc1cn([C@H]2CO[C@H]3[C@@H]2OC[C@@H]3NS(C)(=O)=O)nn1,inactive
20,COCCNC(=O)c1ccc2nnc(-c3cccc(C(F)(F)F)c3)n2c1,inactive
